Records with an inconclusive call do not appear. Where a call stands in place of a potency, no number is given. Active and inactive are the calls of the source. The call rests on the fitted dose curve; in most records, active means well fitted inhibition curve with a large enough effect; inconclusive means small, poorly fitted or top-dose-only effect; inactive means no such curve, though single readings can be large or run the other way.
Experiment: P-glycoprotein substrates identified in KB-3-1 adenocarcinoma cell line, qHTS therapeutic library screen (AID 1346986); further: nearly all actives have a fitted effect of over 60% in size;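 further: potency is for cytotoxicity meaning loss of cell viability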
Conditions: KB-3-1 parental cells viability, CellTiter-Glo, 72 h; series mostly up to 44.5 µM; activity change, negative = cytotoxicity: at the top concentration
Procedure, shortened: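 KB-3-1 parental cells and P-gp-overexpressing KB-8-5-11 (colchicine omitted during assay) plated at 500 cells/well, dosed in dose-response, incubated 72 h at 37 degree C. CellTiter-Glo luminescence read; KB-8-5-11 also tested with tariquidar.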
Potency means the concentration at half of the fitted maximal effect.

Row | SMILES | outcome | Potency
1 | CC(C)(C)C(=O)CN1C(=O)[C@H](NC(=O)Nc2cccc(C(=O)O)c2)CN(C2CCCCC2)c2ccccc21 | inactive | 
2 | O=C(O)c1cc(-c2c(-c3ccccc3)nn3ccccc23)n[nH]c1=O | inactive | 
3 | Cc1cc(Nc2nc(NC(C)c3ncc(F)cn3)ncc2Cl)n[nH]1 (stereo not drawn) | inactive | 
4 | CC(=O)O[C@@H]1c2c3c(cc(O)c2C(=O)O[C@@H]1C)O[C@@]1(C)[C@@H](O)C[C@H]2C(C)(C)C(=O)C=C[C@]2(C)[C@@H]1C3 | inactive [at 17.4 µM] | 
5 | CCCOC(c1cc2nccc(C(=O)O)c2[nH]1)c1ccccc1Cl (stereo not drawn) | inactive | 
6 | CC(C)C[C@H](CC(=O)NO)C(=O)N[C@H](C(=O)N[C@@H](C)C(=O)NCCN)C(C)(C)C | inactive [at 9.29 µM] | 
7 | CS(=O)(=O)c1ccc([C@H](CC2CCCC2)C(=O)Nc2nccs2)cc1 | inactive | 
8 | C=C1C(=O)OC2C1C(O)CC1(C)C(O)CCC(C=O)C21 (stereo not drawn) | inactive | 
9 | C=C[C@H]1C(O[C@@H]2O[C@H](CO)[C@@H](O)[C@H](O)[C@H]2O)OC=C2C(=O)N3CCc4c([nH]c5ccccc45)C3CC21 (stereo partly drawn) | inactive [at 17.4 µM] | 
10 | COC(=O)CC(O)CC(O)/C=C/c1c(C)ccc2c1C(O)CC(C)C2 (stereo not drawn) | inactive | 
11 | O=C(Nc1ccc(-c2ccncc2)cc1)N[C@H](CO)c1ccccc1 | inactive | 
12 | CCC(O)(C(=O)OCc1ccccc1NC(=O)CCC(=O)O)C(C)O (stereo not drawn) | inactive | 
13 | O=C1NC(Cc2c[nH]c3ccccc23)C(=O)NC1Cc1cnc[nH]1 (stereo not drawn) | inactive | 
14 | CC(C)(F)C[C@@H](N[C@@H](c1ccc(-c2ccc(S(C)(=O)=O)cc2)cc1)C(F)(F)F)C(=O)NC1(C#N)CC1 | inactive | 
15 | CC1(C)C[C@H](O)C[C@@]2(C)OC(=O)C=C12 | inactive [at 93.4 µM] | 
16 | COc1cc(C(=O)O)ccc1OC1OC(CO)C(O)C(O)C1O (stereo not drawn) | inactive | 
17 | CC(=O)N1CCN(C(=O)Cc2ccc(Nc3ncc(F)c(Nc4ccc(C(=O)Nc5ccccc5Cl)cc4)n3)cc2)CC1 |  | 2.91 µM (active)
18 | Cc1nc(NC(=O)N2CCCC2C(N)=O)sc1-c1csc(C(C)(C)C)n1 (stereo not drawn) | inactive | 
19 | COc1ccc(CNC(=O)c2cc(-c3cncc(C)c3)ncc2-c2nccs2)nc1OC | inactive | 

Row | SMILES | outcome | Potency
20 | C=C1[C@H](OC(C)=O)[C@H]2[C@@H](OC(C)=O)[C@](C)(OC(C)=O)C[C@]2(OC(C)=O)C(=O)[C@H](C)/C=C/C(C)(C)C(=O)[C@H](OC(=O)C(C)C)[C@H]1OC(C)=O | inactive [at 17.4 µM] | 
21 | CN[C@H](CC(C)C)C(=O)N[C@H]1C(=O)N[C@@H](CC(N)=O)C(=O)N[C@H]2C(=O)N[C@H]3C(=O)N[C@H](C(=O)N[C@H](C(=O)O)c4cc(O)cc(O)c4-c4cc3ccc4O)[C@H](O[C@H]3C[C@](C)(N)[C@@H](O)[C@H](C)O3)c3ccc(c(Cl)c3)Oc3cc2cc(c3O[C@@H]2O[C@H](CO)[C@@H](O)[C@H](O)[C@H]2O[C@H]2C[C@](C)(NCc3ccc(-c4ccc(Cl)cc4)cc3)[C@@H](O)[C@H](C)O2)Oc2ccc(cc2Cl)[C@H]1O | inactive [at 17.4 µM] | 
22 | OC[C@H]1O[C@@H](OC[C@H]2O[C@@H](OC/C=C/c3ccccc3)[C@H](O)[C@@H](O)[C@@H]2O)[C@@H](O)[C@@H]1O | inactive [at 17.4 µM] | 
23 | COC(C(=O)N1Cc2[nH]nc(NC(=O)c3ccc(N4CCN(C)CC4)cc3)c2C1)c1ccccc1 (stereo not drawn) |  | 0.517 µM (active)
24 | CC(C)C1=CC2C(CC[C@]2(C)O)[C@](C)(O)CC1 (stereo partly drawn) | inactive | 
25 | C=C[C@@H]1[C@H](O[C@@H]2O[C@H](CO)[C@@H](O)[C@H](O)[C@H]2O)OC=C(C(=O)O)[C@H]1CCOC(=O)/C=C/c1ccc(O)c(O)c1 | inactive [at 17.4 µM] | 
26 | O=C(c1ccc2nccnc2c1)N1CCCCC1 | inactive | 
27 | C=C[C@H]1[C@H](O[C@@H]2O[C@H](CO)[C@@H](O)[C@H](O)[C@H]2O)OC=C(C(=O)OC)[C@H]1CCOC(=O)c1cc(O)c(O)c(O)c1 | inactive [at 17.4 µM] | 
28 | COC(=O)[C@H](O)[C@H]1C(C)(C)[C@H](OC(=O)C(C)C)[C@@]2(O)C(=O)[C@]1(C)C1CC[C@]3(C)C(CC(=O)O[C@H]3c3ccoc3)[C@]13O[C@@H]32 (stereo partly drawn) | inactive [at 17.4 µM] | 
29 | COc1c2cc(c(O)c1OC)-c1cc(ccc1O)CCC(O)CCCC2 (stereo not drawn) | inactive | 
30 | O=C(O)/C=C/c1ccc(O)c(O[C@@H]2O[C@H](CO)[C@@H](O)[C@H](O)[C@H]2O)c1 | inactive | 
31 | O=C(Nc1c(-c2cccs2)nc2ccccn12)c1ccc(Cl)cc1 | inactive | 
32 | CC(C)=CCC/C(C)=C/CCC1(C)Oc2c(c(O)cc3c2CN(C(CCC(=O)O)C(=O)O)C3=O)CC1O (stereo not drawn) | inactive [at 17.4 µM] | 
33 | CC(C)=CCC/C(C)=C/CO[C@@H]1O[C@H](CO)[C@@H](OC(=O)/C=C/c2ccc(O)cc2)[C@H](O[C@@H]2O[C@@H](C)[C@H](O)[C@@H](O)[C@H]2O)[C@H]1O | inactive [at 17.4 µM] | 
34 | CCOc1cc(C)c(Cl)cc1S(=O)(=O)n1cnc2ccccc21 | inactive [at 17.4 µM] | 
35 | COc1cc2c(cc1OC)CC(=O)N(CCCNC[C@H]1Cc3cc(OC)c(OC)cc31)CC2 | inactive | 
36 | CC(C)(O[C@@H]1O[C@H](CO)[C@@H](O)[C@H](O)[C@H]1O)C(OC(=O)/C=C\c1ccc(O)cc1)C(=O)OCc1ccc(O[C@@H]2O[C@H](CO)[C@@H](O)[C@H](O)[C@H]2O)cc1 (stereo partly drawn) | inactive [at 17.4 µM] | 
37 | CC1(C)CC[C@]2(C(=O)O[C@@H]3O[C@H](CO)[C@@H](O)[C@H](O)[C@H]3O)CC[C@]3(C)C(=CCC4[C@@]5(C)C[C@@H](O)[C@H](O)[C@](C)(C=O)C5CC[C@]43C)[C@@H]2[C@@H]1O (stereo partly drawn) | inactive [at 17.4 µM] | 
38 | O=C(CN1C(=O)C2(CCCC2)NCC1c1cc(F)cc(F)c1)Nc1ccc2c(c1)CC1(C2)C(=O)Nc2ncccc21 (stereo not drawn) | inactive | 

Source: PubChem BioAssay (NCATS)
